Screening results deposited in PubChem by several laboratories.
PLAP activator = human PLAP activation; purified PLAP enzyme, luminescent substrate read-out; hits give high values; activation fold at 20 µM; 1.2% of 96,000 active; AID 696; in the data active = activation fold above about 2
M1 antagonist = blocks the rat M1 muscarinic receptor response to acetylcholine; AID 628; 3.4% of 64,000 active; CHO-M1 cells, Fluo-4 calcium, ACh EC80 antagonist mode; hits give low values; P08482; B-score at 10 µM;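 active = calcium fluorescence response, raw or row-and-column corrected B-score, differing from the plate sample mean either way at a set confidence level, mostly lower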
Cav32 inh = human Cav3.2 channel inhibition, primary screen | O95180 | Cav3.2-expressing cells, Fluo-4 calcium fluorescence FDSS; hits give low values | B-score at 10 µM | 4% of 100,000 active | AID 449739;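 active = single-dose well whose peak fluorescence ratio is a statistical outlier from its plate by either plate-standardised score or position-corrected B-score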
Target sequence (O95180 whole entry, looked up): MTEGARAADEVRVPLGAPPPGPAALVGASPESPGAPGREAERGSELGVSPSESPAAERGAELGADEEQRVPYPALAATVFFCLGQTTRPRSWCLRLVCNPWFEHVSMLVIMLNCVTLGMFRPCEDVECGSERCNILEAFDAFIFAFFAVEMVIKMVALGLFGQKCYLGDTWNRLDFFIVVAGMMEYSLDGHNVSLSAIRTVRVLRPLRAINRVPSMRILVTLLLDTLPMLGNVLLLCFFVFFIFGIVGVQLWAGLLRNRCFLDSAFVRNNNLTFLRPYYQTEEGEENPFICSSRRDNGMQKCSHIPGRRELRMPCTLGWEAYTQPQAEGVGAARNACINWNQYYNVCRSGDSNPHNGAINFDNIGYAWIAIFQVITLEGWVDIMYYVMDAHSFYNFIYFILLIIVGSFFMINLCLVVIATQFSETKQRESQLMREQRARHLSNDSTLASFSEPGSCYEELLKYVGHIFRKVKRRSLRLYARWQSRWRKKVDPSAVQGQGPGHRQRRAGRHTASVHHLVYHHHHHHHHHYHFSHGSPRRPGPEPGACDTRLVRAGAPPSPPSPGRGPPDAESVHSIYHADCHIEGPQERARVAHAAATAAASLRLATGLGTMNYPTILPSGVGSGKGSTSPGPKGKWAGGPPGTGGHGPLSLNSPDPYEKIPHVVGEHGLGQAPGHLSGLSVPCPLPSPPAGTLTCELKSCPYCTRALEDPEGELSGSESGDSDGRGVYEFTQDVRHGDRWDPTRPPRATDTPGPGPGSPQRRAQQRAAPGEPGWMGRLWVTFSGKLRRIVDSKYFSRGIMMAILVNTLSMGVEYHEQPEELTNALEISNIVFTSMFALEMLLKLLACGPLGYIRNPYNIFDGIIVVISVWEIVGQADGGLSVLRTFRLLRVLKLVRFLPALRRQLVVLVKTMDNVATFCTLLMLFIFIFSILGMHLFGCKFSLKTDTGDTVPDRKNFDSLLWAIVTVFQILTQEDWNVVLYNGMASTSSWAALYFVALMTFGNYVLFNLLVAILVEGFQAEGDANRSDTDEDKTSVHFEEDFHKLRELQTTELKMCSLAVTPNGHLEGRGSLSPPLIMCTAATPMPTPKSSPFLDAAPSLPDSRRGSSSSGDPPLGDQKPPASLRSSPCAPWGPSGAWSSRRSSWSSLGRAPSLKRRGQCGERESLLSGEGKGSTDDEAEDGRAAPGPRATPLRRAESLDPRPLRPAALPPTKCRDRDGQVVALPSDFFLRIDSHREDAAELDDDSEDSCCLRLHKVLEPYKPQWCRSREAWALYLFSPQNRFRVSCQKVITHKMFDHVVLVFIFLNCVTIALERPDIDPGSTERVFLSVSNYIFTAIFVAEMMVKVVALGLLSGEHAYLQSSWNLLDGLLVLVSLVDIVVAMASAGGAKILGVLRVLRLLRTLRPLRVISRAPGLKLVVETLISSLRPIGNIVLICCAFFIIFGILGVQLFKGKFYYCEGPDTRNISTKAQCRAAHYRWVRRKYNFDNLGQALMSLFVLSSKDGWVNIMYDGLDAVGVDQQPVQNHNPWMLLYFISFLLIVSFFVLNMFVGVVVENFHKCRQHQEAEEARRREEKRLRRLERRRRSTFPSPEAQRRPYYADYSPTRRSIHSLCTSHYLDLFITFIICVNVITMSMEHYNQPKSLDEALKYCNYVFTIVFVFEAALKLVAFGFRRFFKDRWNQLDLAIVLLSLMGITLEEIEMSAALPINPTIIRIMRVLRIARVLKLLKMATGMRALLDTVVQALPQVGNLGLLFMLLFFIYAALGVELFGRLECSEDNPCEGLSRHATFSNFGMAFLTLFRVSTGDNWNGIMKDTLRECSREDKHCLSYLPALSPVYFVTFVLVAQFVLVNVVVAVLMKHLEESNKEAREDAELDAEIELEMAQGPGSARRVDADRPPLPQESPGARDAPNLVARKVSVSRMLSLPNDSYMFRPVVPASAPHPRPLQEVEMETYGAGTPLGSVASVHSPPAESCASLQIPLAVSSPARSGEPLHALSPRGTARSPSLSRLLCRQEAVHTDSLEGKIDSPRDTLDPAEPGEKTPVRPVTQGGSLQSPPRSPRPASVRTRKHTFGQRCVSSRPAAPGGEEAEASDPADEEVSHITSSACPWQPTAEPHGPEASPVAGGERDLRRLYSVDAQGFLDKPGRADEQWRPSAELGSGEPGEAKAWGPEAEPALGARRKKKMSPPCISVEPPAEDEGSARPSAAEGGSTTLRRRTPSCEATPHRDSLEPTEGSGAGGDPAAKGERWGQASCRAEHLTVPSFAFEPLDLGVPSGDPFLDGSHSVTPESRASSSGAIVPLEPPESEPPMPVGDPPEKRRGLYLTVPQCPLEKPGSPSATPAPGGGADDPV
Her2 expr inh = Her2 kinase expression inhibition; P04626; 0.69% of 65,000 active; SKBR-3 HER2 protein level, AlphaScreen, 18-24 h; hits give low values; HER2 level % of control, % at 10 µM;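 active = HER2 level under 5% of the carrier-only control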;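 note: 100% = DMSO carrier and 0% = 500 nM PU-H71 HSP90 inhibitor; lower value means stronger loss of Her2 protein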
M1 agonist = M1 muscarinic receptor agonism. B-score at 10 µM. CHO-M1 cells, Fluo-4 calcium fluorescence, agonist mode; hits give high values. 3% of 64,000 active;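 active = fluorescence rise, raw or as B-score row- and column-corrected plate score, outside the 99.7% band of its plate's samples, either direction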
Numbers without * were called inactive. A selection: hits, their analogues and other compounds. The true share with any hit is near 7.9%.

CC1SCCN1S(=O)(=O)c1ccc2ccccc2c1 (centres undefined) was read as Cav32 inh -2.6.
For CC12CCC(C(=O)N3CCN(c4ccccc4)CC3)(CC1=O)C2(C)C (centres undefined) the results were PLAP activator 1.5, M1 antagonist -0.32, Cav32 inh -0.0023, Her2 expr inh 100 and M1 agonist -0.45.
`O=C(CSCc1cccc(CSCC(=O)Nc2ccccc2)n1)Nc1ccccc1` gave PLAP activator 0.6 and Cav32 inh -6.8*.
Screening COc1cc(C(C(=O)NC2CCCCC2)N(Cc2cccs2)C(=O)Cc2c[nH]c3ccccc23)cc(OC)c1OC (centres undefined) returned PLAP activator 1 and Cav32 inh -6.5*.
`C[C@H]1CCC[C@@]2(O[C@H](CCO)C[C@H](O)[C@H]2O)O1` gave Cav32 inh 0.55.
`COCC(C)n1c(C)cc(C(=O)COC(=O)c2n[nH]c3ccccc23)c1C` (centres undefined) gave Cav32 inh -2.8.
Screening c1ccc(C(c2nnnn2Cc2ccco2)N2CCN(c3nc4ccccc4s3)CC2)cc1 (centres undefined) returned Cav32 inh -3.4*.
COc1ccccc1CN(Cc1nc2ccccc2c(=O)[nH]1)C(=O)Nc1ccc(C)cc1 was read as PLAP activator 1.1 and Cav32 inh -4.3*.
CC(C)NC(=O)c1cc(-n2cnnc2)ccc1Cl was read as PLAP activator 0.9 and Cav32 inh -0.04.
Cc1nc2sc(C(c3cccs3)N3CCC(C(N)=O)CC3)c(O)n2n1 (centres undefined) was read as PLAP activator 1.1, M1 antagonist 0.095, Cav32 inh 0.49, Her2 expr inh 124 and M1 agonist 0.046.
`CC(C)CCN(C(=O)Nc1ccccc1)C(C)c1cccs1` (centres undefined) gave PLAP activator 1 and Cav32 inh -4.8*.
`COc1cccc(-c2nc(CS(=O)CC(=O)NCc3ccc4c(c3)OCO4)c(C)o2)c1` (centres undefined) gave PLAP activator 1.5, M1 antagonist 0.68, Cav32 inh -5*, Her2 expr inh 96 and M1 agonist -0.025.
O=C(/C=C/c1ccccc1)NC(=S)NNC(=O)Cc1cccs1 was read as Cav32 inh -4.1*.
O=C(NC(NCC1CCCO1)C(Cl)(Cl)Cl)c1cccc2ccccc12 (centres undefined) was read as PLAP activator 1 and Cav32 inh -5*.
Screening O=C(OCN1C(=O)c2ccccc2C1=O)C1CCCCC1 returned PLAP activator 1.1, M1 antagonist 1.4, Cav32 inh 0.0019, Her2 expr inh 81 and M1 agonist 0.043.
Screening COc1ccc(-c2noc(CSc3nnc(-c4ccccc4)n3C)n2)cc1 returned PLAP activator 1.5 and Cav32 inh 0.86.
O=C(CN(C1CCCCC1)C1CCCCC1)N1CCc2ccccc2C1 was read as PLAP activator 1.6 and Cav32 inh -5.8*.
Screening COc1ccc(CCNC(=O)C2CCCN(Cc3nc(-c4ccccc4C)oc3C)C2)cc1OC (centres undefined) returned PLAP activator 1.4, M1 antagonist -0.22, Her2 expr inh 92 and M1 agonist -0.79.
For O=C(NCc1ccco1)C(c1ccco1)N(Cc1cccs1)C(=O)Cn1nnc2ccccc21 (centres undefined) the results were Cav32 inh 0.96.
For OCC[C@H]1C[C@H](O)[C@@H](O)[C@@]2(CCCO2)O1 the results were Cav32 inh 0.52.
For COc1ccc(NC(C)=O)cc1NC(C)C(=O)Nc1cccc2ccccc12 (centres undefined) the results were PLAP activator 1.4 and Cav32 inh 1.6.
N#C/C(=C\c1ccc(N2CCOCC2)o1)c1nc2ccccc2[nH]1 was read as PLAP activator 0.9 and Cav32 inh -5.8*.
Screening COc1ccc(Br)cc1C(=O)Nc1cc(C)cc(C)c1 returned PLAP activator 1.1 and Cav32 inh 0.31.
`COc1ccc(C2=CSC3=C(C(=O)c4cccc(S(=O)(=O)N(C)C)c4)CCN23)cc1` gave PLAP activator 2.9* and Cav32 inh -0.83.
Cc1sc2nc(CN3CCCC3)nc(N3CCC(C(N)=O)CC3)c2c1C was read as PLAP activator 2* and Cav32 inh 0.0061.
Cc1ccnc(NC(=O)C23CC4CC(CC(C4)C2)C3)c1 was read as PLAP activator 1, M1 antagonist 0.68, Cav32 inh -6.1*, Her2 expr inh 97 and M1 agonist 0.078.
